Measurements published in PubChem BioAssay AID1159580 (chemical genetic matrix, 2015).
Several values for one entry are separate records, joined by “and”; a condition that tells them apart may be missing. Identical values can stand only once. In all, about 5,500 compounds went through this assay and about 2,000 (36%) were called active. Roughly 18% stayed inconclusive and do not appear here. No stated cut-off is given here; in the data, active means normalized growth mostly below about 0.91 (no sharp cut-off); inconclusive means no clear call, values can overlap the other calls; inactive means mostly above about 0.92. The list shows a part of the results.

Test: chemical genetic growth profiling, strain panel (AID 1159580);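 further: tested at 20 µM; growth read once vehicle control cultures reached saturation at 30 °C; 1 = growth at the plate median or of vehicle wells; lower values mean less growth of the strain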
Conditions: S. cerevisiae deletion strains, growth OD

Measured: normalized growth

CN(C)CCCN1c2ccccc2CCc2ccccc21
inactive: locus YAL013W, strain DEP1, active compounds read low 1.01 and 0.974 | locus YAL021C, strain ccr4, active compounds read low 0.965 | locus YAL026C, strain drs2, active compounds read low 1 | locus YAL030W, strain snc1, active compounds read low 1 | locus YAL040C, strain CLN3, active compounds read low 1.05 | locus YBL061C, strain skt5, active compounds read low 1 | locus YBR009C, strain hhf1, active compounds read low 0.995 | locus YBR021W, strain FUR4, active compounds read low 0.997 | locus YBR023C, strain chs3, active compounds read low 1 | locus YBR171W, strain sec66, active compounds read low 1.01 | locus YBR229C, strain ROT2, active compounds read low 1 | locus YBR231C, strain swc5, active compounds read low 1 | locus YBR279W, strain paf1, active compounds read low 1 | locus YCL011C, strain gbp2, active compounds read low 1.01 | locus YCL016C, strain dcc1, active compounds read low 0.994 | locus YCL029C, strain bik1, active compounds read low 1 | locus YCL061C, strain MRC1 (second series), active compounds read low 1 | locus YCL061C, strain MRC1, active compounds read low 0.997 | locus YCL069W, strain vba3, active compounds read low 1 | locus YCR088W, strain abp1, active compounds read low 1.01 | locus YDL005C, strain med2, active compounds read low 1.01 | locus YDL035C, strain GPR1, active compounds read low 1.03 | locus YDL040C, strain nat1, active compounds read low 1 | locus YDL074C, strain BRE1, active compounds read low 1.02 | locus YDL101C, strain DUN1, active compounds read low 1.03 | locus YDL134C, strain PPH21, active compounds read low 1.03 | locus YDL185W, strain tfp1, active compounds read low 0.993 | locus YDL192W, strain arf1, active compounds read low 0.992 | locus YDR001C, strain nth1, active compounds read low 1.01 | locus YDR069C, strain doa4, active compounds read low 0.994 | locus YDR101C, strain arx1, active compounds read low 0.998 | locus YDR137W, strain rgp1, active compounds read low 1.1 | locus YDR150W, strain NUM1, active compounds read low 1.01 | locus YDR159W, strain sac3, active compounds read low 1 | locus YDR162C, strain NBP2, active compounds read low 1.01 | locus YDR195W, strain ref2 1.02 | locus YDR297W, strain sur2, active compounds read low 0.996 | locus YDR318W, strain mcm21, active compounds read low 0.994 | locus YDR334W, strain swr1, active compounds read low 1.01 | locus YDR335W, strain msn5, active compounds read low 1.01 | locus YDR363W, strain ESC2, active compounds read low 0.964 | locus YDR388W, active compounds read low 0.995 | locus YDR392W, strain spt3, active compounds read low 1.01 | locus YDR502C, strain sam2, active compounds read low 0.993 | locus YEL003W, strain gim4, active compounds read low 1 | locus YEL037C, strain rad23, active compounds read low 1 | locus YEL061C, strain CIN8 (second series), active compounds read low 1.03 | locus YEL061C, strain CIN8, active compounds read low 1.01 | locus YER002W, strain NOP16, active compounds read low 1.01 | locus YER015W, strain faa2, active compounds read low 0.993 | locus YER016W, strain bim1, active compounds read low 1.01 | locus YER110C, active compounds read low 0.988 | locus YER111C, strain swi4, active compounds read low 0.99 | locus YER155C, strain BEM2 (second series), active compounds read low 0.975 | locus YER155C, strain BEM2, active compounds read low 1 | locus YER167W, strain BCK2, active compounds read low 1.01 | locus YFR010W, strain ubp6, active compounds read low 1.01 | locus YGL078C, strain dbp3, active compounds read low 0.972 | locus YGL086W, strain mad1, active compounds read low 1.01 | locus YGL167C, strain pmr1, active compounds read low 1.01 | locus YGL173C, strain kem1, active compounds read low 0.991 | locus YGL227W, strain vid30, active compounds read low 1 | locus YGL240W, strain doc1, active compounds read low 1 | locus YGL248W, strain PDE1, active compounds read low 1.01 | locus YGL253W, strain hxk2, active compounds read low 1.02 | locus YGR078C, strain PAC10, active compounds read low 1 and 0.981 | locus YGR135W, strain pre9, active compounds read low 0.958 | locus YGR229C, strain SMI1, active compounds read low 1 and 0.978 | locus YGR252W, strain gcn5, active compounds read low 0.942 | locus YHR013C, strain ard1, active compounds read low 0.947 | locus YHR027C, strain rpn1, active compounds read low 1.01 | locus YHR030C, strain SLT2, active compounds read low 1 and 0.993 | locus YHR079C, strain IRE1 (second series), active compounds read low 0.989 | locus YHR079C, strain IRE1, active compounds read low 1.01 | locus YHR094C, strain hxt1, active compounds read low 0.978 | locus YHR129C, strain ARP1, active compounds read low 1.01 | locus YHR142W, strain chs7, active compounds read low 1.02 | locus YHR200W, strain rpn10, active compounds read low 1 | locus YIL066C, strain RNR3, active compounds read low 1.01 | locus YIL073C, strain SPO22, active compounds read low 1 | locus YIL125W, strain kgd1, active compounds read low 0.995 | locus YIR030C, strain dcg1, active compounds read low 0.984 | locus YJL092W, strain hpr5, active compounds read low 1.01 | locus YJL095W, strain BCK1 (second series), active compounds read low 0.996 | locus YJL095W, strain BCK1, active compounds read low 0.997 and 0.998 | locus YJL115W, strain asf1, active compounds read low 1.01 | locus YJL129C, strain trk1, active compounds read low 0.995 | locus YJL134W, strain LCB3, active compounds read low 1.01 | locus YJL154C, strain vps35, active compounds read low 1.02 | locus YJL164C, strain tpk1, active compounds read low 1 | locus YJL166W, strain qcr8, active compounds read low 1.02 | locus YJL168C, strain set2, active compounds read low 0.984 | locus YJL187C, strain SWE1 (second series), active compounds read low 1.01 | locus YJR043C, strain POL32, active compounds read low 1.03 | locus YJR066W, strain TOR1, active compounds read low 0.923
